Data published in PubChem BioAssay (NCATS).
Inconclusive results are not listed. A number with no mark means an inactive call. Calls of active or inactive are those of the source. The call rests on the fitted dose curve; in most records, active means well fitted inhibition curve with a large enough effect; inconclusive means small, poorly fitted or top-dose-only effect; inactive means flat fitted curve, though single readings scatter.

Test system: astro (control astrocytes)
Experiment: Drug repurposing screens with cells derived from glioblastoma tumor samples (AID 1345199); further: nearly all actives have a fitted effect of over 40% in size
Conditions: viability, ATP luminescence, 48 h; series mostly up to 45.9 µM; activity, negative = cell killing: at the top concentration
How it was run: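 Four patient lines of CD133+ GBM neurospheres were screened at several concentrations; hits were retested in those lines plus three slower-growing GBM lines, using 48-hour treatment and ATP-based viability.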
On the % scale 0 is the no-effect control and ±100 the full control effect; potency means the concentration at half of the fitted maximal effect.

| Structure (SMILES) | activity, negative = cell killing | Potency |
| --- | --- | --- |
| CCCCN(CCCC)CCCOC(=O)c1ccc(N)cc1 | -16.5% [at 21.2 µM] |  |
| Cc1cc(C(C#N)c2ccc(Cl)cc2)c(Cl)cc1NC(=O)c1cc(I)cc(I)c1O (stereo not given) |  | 3.98 µM (active) |
| NS(=O)(=O)c1cc2c(cc1C(F)(F)F)NC(Cc1ccccc1)NS2(=O)=O (stereo not given) | -12.9% [at 21.2 µM] |  |
| COc1ccc(S(=O)(=O)Nc2nnc(CC(C)C)s2)cc1 |  | inactive |
| C=CCn1c(=O)n([C@@H]2O[C@H](CO)[C@@H](O)[C@H]2O)c2nc(N)[nH]c(=O)c21 | -11.6% |  |
| CO/N=C(\C(=O)N[C@@H]1C(=O)N2C(C(=O)O)=C(CSc3nc(=O)c(O)nn3C)CS[C@H]12)c1csc(N)n1 | -8.35% |  |
| CC1(C)OC(=O)NC1=O | -13.2% |  |
| Cc1cc(O)cc2c1O[C@](C)(CCC[C@H](C)CCC[C@H](C)CCCC(C)C)CC2 | -7.35% |  |
| CC[C@@]1(c2ccccc2)NC(=O)N(C)C1=O | -10.2% |  |
| Nc1ncnc2c1ncn2[C@@H]1O[C@H](CO)[C@@H](O)[C@H]1O | -4.02% |  |
| CCn1cc(C(=O)O)c(=O)c2cnc(N3CCNCC3)nc21 | -12.9% [at 21.2 µM] |  |
| CN(C)CCCO[C@@H]1[C@H]2OC(C)(C)O[C@H]2O[C@@H]1C(O)CO (stereo not given in full) | -17.6% |  |
| NCC(=O)CCC(=O)O | -0.137% |  |
| CCCCCCCCCCCCCCCC(=O)NCCO | -10.9% |  |
| CCN(CC)CCNC(=O)c1cc(Cl)c(N)cc1OC | -19% |  |
| Nc1cc(=O)[nH]c(N)n1 | -7.03% |  |
| Cn1cc[nH]c1=S | -12.4% [at 21.2 µM] |  |
| CC(C)c1c(C(=O)Nc2ccccc2)c(-c2ccccc2)c(-c2ccc(F)cc2)n1CC[C@@H](O)C[C@@H](O)CC(=O)O |  | 11.2 µM (active) |

| Structure (SMILES) | activity, negative = cell killing | Potency |
| --- | --- | --- |
| O=c1[nH]c(=O)c2[nH]c(=O)[nH]c2[nH]1 |  | inactive |
| CC(=O)CCC(=O)O | -16.2% |  |
| O=C(O)COc1nn(Cc2ccccc2)c2ccccc12 | -17.4% |  |
| CCCOC(=O)c1ccccc1 | -14.6% |  |
| NC(=O)c1ncn([C@@H]2O[C@H](CO)[C@@H](O)[C@H]2O)c1N | -9.12% |  |
| Cc1c(Cl)cccc1Nc1ccccc1C(=O)O |  | 11.2 µM (active) |
| O=C1NC(=O)[C@@]2(CCOc3ccc(F)cc32)N1 | -0.586% |  |
| CN(N=O)C(=O)N[C@@H]1[C@@H](O)[C@H](O)[C@@H](CO)O[C@@H]1O | -18.5% [at 21.2 µM] |  |
| C[C@@H]1C[C@H]2[C@@H]3C[C@H](F)C4=CC(=O)C=C[C@]4(C)[C@@]3(F)[C@@H](O)C[C@]2(C)[C@@]1(O)C(=O)CO | -3.02% [at 21.2 µM] |  |
| CCCCN(CCCC)CC(O)c1cc(Cl)cc2c1-c1ccc(Cl)cc1/C2=C/c1ccc(Cl)cc1 (stereo not given) | -23.7% |  |
| CC(=O)Oc1c(C)c(C)c2c(c1C)CC[C@@](C)(CCC[C@H](C)CCC[C@H](C)CCCC(C)C)O2 |  | inactive |
| CC(C(O)c1ccc(O)cc1)N1CCC(Cc2ccccc2)CC1 (stereo not given) | -19.6% |  |
| CCCn1cnc2c1c(=O)n(CCCCC(C)=O)c(=O)n2C | -21.4% |  |
| CC/C=C(\C(=O)N[C@@H]1C(=O)N2C(C(=O)OCOC(=O)C(C)(C)C)=C(COC(N)=O)CS[C@H]12)c1csc(N)n1 |  | inactive |
| CC(=O)Nc1ccc(/C=N/NC(N)=S)cc1 |  | inactive |
| O=C(O)CN1C(=O)c2cccc3cccc(c23)C1=O | -2.7% |  |
| CC(C)C(=O)c1c(C(C)C)nn2ccccc12 | -19.6% |  |
